# In the supplement of paper PMC6555819:
# What was measured:
# Assay in all cases: PBM binding z-score (relative to random genomic background probes); higher = stronger binding; sequences stand for … in GC…GCGATTGACAGCGTAGAATGAAGG
# [1] = test system: FXR:RXRa (NR concentration 270 nM, RXRa partner concentration 90 nM)
# Summary of the method: (§1)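 Probes were double-stranded and carried 34-nt variable regions with direct-repeat seeds, single-nucleotide variants, half-site ablations and random human genomic background sequences, printed on custom Agilent 4×180K protein-binding microarrays. Arrays were incubated 1 h with ligand-free nuclear receptor dimers in PBS pH 7.4, 2% milk, 0.02% Triton X-100, 1 mM DTT, 0.2 mg/mL BSA and 0.4 mg/ml salmon testes DNA. Antibodies against each partner (one per run) detected binding, and scanned fluorescence was regression-normalized. Binding z-scores use the random background probes as reference.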
# [2] = test system: LXRa:RXRa (NR concentration 270 nM, RXRa partner concentration 90 nM)
# Summary of the method: as §1
# [3] = test system: LXRa homodimer (NR concentration 270 nM)
# Summary of the method: as §1
# [4] = test system: LXRb:RXRa (NR concentration 270 nM, RXRa partner concentration 90 nM)
# Summary of the method: as §1
# [5] = test system: LXRb homodimer (NR concentration 270 nM)
# Summary of the method: as §1
# [6] = test system: PPARa:RXRa (NR concentration 270 nM, RXRa partner concentration 90 nM)
# Summary of the method: as §1
# [7] = test system: PPARg:RXRa (NR concentration 180 nM, RXRa partner concentration 90 nM)
# Summary of the method: as §1
# [8] = test system: PPARg:RXRa 270nM:90nM, anti-RXR (NR concentration 270 nM, RXRa partner concentration 90 nM)
# Summary of the method: as §1
# [9] = test system: PPARg:RXRa 30nM:10nM, anti-RXR (NR concentration 30 nM, RXRa partner concentration 10 nM)
# Summary of the method: as §1
# [10] = test system: PPARg:RXRa 90nM:30nM, anti-RXR (NR concentration 90 nM, RXRa partner concentration 30 nM)
# Summary of the method: as §1
# [11] = test system: PPARg:RXRa DBDmut IVT, anti-RXR (DBD mutation: RXRa K156A/R161A, NR concentration 270 nM, RXRa partner concentration 90 nM)
# Summary of the method: as §1
# [12] = test system: PPARg:RXRa IVT, anti-PPARg (NR concentration 270 nM, RXRa partner concentration 90 nM)
# Summary of the method: as §1
# [13] = test system: PPARg DBDmut:RXRa IVT, anti-PPARg (DBD mutation: PPARg1 K132A/R137A, NR concentration 270 nM, RXRa partner concentration 90 nM)
# Summary of the method: as §1
# [14] = test system: PPARg DBDmut IVT, anti-PPARg (DBD mutation: PPARg1 K132A/R137A, NR concentration 270 nM)
# Summary of the method: as §1
# [15] = test system: PPARg homodimer (NR concentration 180 nM)
# Summary of the method: as §1
# [16] = test system: PXR:RXRa (NR concentration 270 nM, RXRa partner concentration 90 nM)
# Summary of the method: as §1
# [17] = test system: PXR homodimer (NR concentration 270 nM)
# Summary of the method: as §1
# [18] = test system: RARa:RXR (NR concentration 270 nM, RXRa partner concentration 90 nM)
# Summary of the method: as §1
# [19] = test system: RARa homodimer (NR concentration 270 nM)
# Summary of the method: as §1
# [20] = test system: RARb:RXRa (NR concentration 270 nM, RXRa partner concentration 90 nM)
# Summary of the method: as §1
Sequence,PBM binding z-score [1],PBM binding z-score [2],PBM binding z-score [3],PBM binding z-score [4],PBM binding z-score [5],PBM binding z-score [6],PBM binding z-score [7],PBM binding z-score [8],PBM binding z-score [9],PBM binding z-score [10],PBM binding z-score [11],PBM binding z-score [12],PBM binding z-score [13],PBM binding z-score [14],PBM binding z-score [15],PBM binding z-score [16],PBM binding z-score [17],PBM binding z-score [18],PBM binding z-score [19],PBM binding z-score [20]
TAGCCTAGGTCAGATCGGTCCAGTATACGCTATA,1.8,0.953,-0.475,0.809,-0.111,1.74,0.543,0.782,-0.239,0.0897,0.702,1.74,-0.14,-0.564,-0.166,2.34,-0.919,0.948,-0.74,2.78
GGAACGAGGGCAAGTTGATAGCGGAGTTTGATGG,0.772,0.00493,-0.352,0.246,-0.525,1.7,0.963,1.16,0.00794,0.229,3.78,2.64,-0.0734,-0.677,0.26,0.392,0.189,0.406,-0.36,2.53
TCTTGTAGATCAGCACGTTAAGAAAGCTGGCCAA,0.121,0.0301,-0.232,-0.0159,-0.411,0.18,-0.291,0.766,2.47,1.43,1.32,-0.181,-0.456,-0.271,-0.311,0.0608,0.0555,0.441,0.0158,-0.204
TCTCGGAGGACACGAAGGTCAGAGATTTCCAGAG,1.38,0.932,0.277,1.25,-0.387,1.83,0.75,1.93,2.37,2.23,1.66,1.24,-0.127,-0.972,1.21,1.86,1.02,2.11,-0.144,3.4
CCGACTGGGGCCAAGGTTACCATACTCAGTACGA,0.714,0.334,-0.174,0.728,-0.267,1.91,3.85,4.51,1.74,3.8,0.261,1.58,-1.03,-0.715,0.238,0.644,0.142,1.14,-0.0443,1.77
TCTGCTAGGTCAGCGATGGTCAGCTAATCTGCTA,1.17,0.657,-0.944,0.271,-0.838,1.66,0.772,1.62,1.56,1.29,3.18,3.05,-0.711,-0.258,0.723,0.17,-1.61,1.31,-1.26,3.33
TCTGCTAGGTCAACGATGGTCAGCTACTCTGCTA,3.16,2.86,-0.273,1.48,-0.302,3.3,2.4,3.05,1.62,2.47,4.3,4.17,-0.186,-0.6,0.254,1.42,-0.802,1.93,-0.564,4.14
ATATGTAGGTTATCGGGTCACTCAGTTTGCGCAT,2.62,2.95,1.49,2.89,1.3,5.02,7.63,6,3.64,5.8,7.7,7.75,1.5,2.23,3.69,3.61,4.7,3.72,1.9,2.68
CCTTACGGGTCACTCCAGTTTATAGCATCGGAGT,5.02,6.61,0.838,3.77,-0.0101,4.4,3.25,3.3,1.11,2.27,2.98,3.39,0.913,0.686,2.32,6.04,1.06,3.6,0.603,3.74
ATCGAAAGGTCGGAGGTGAGTATACCCACCCGAA,2.56,2.13,-0.237,1.67,0.308,3.57,2.78,3.13,1.04,2.13,-0.278,1.78,1.11,0.559,1.66,1.87,0.241,2.79,0.0274,3.28
CCTCGGAGGACAGACGGTCAGAGCTGTCCGCTTT,-0.245,-0.454,-0.415,-1.1,-0.8,-0.791,-0.705,-1.01,-1.36,-0.797,-0.634,-0.745,-1.14,-1.66,-0.576,-0.726,-0.42,-0.842,-0.616,1.23
AGAATGAAGTTACCAAAGATCAGGGAAACGCTTG,-0.327,0.631,-0.337,-0.292,-0.771,-0.153,0.523,0.0888,0.0872,0.08,-0.595,-0.423,0.443,0.266,-0.127,-0.206,-0.375,-0.000481,-0.214,-0.335
CCTAGTTGGTCAAGGTCGCACACGCTATAGGTAC,1.28,0.906,0.275,1.18,-0.0478,1.68,1.15,1.37,0.0592,0.958,1.4,1.87,0.308,0.288,1.55,1.57,1.04,1.69,0.482,2.43
TCTATTCGTTGATTAGGGCAACCGAAACAGCGGA,0.77,0.642,-0.323,0.409,0.94,0.827,0.127,1.93,3.6,2.72,1.61,1.69,1.2,0.685,0.326,0.454,0.0175,0.417,-0.0226,0.637
ATCTCTAGGTAAAGATAGTTCAGTAAATGCAAAT,0.492,4.09,0.589,1.27,0.936,0.78,0.749,0.691,0.403,0.563,1.89,1.77,1.18,0.812,0.801,1.14,0.936,0.952,1.67,0.706
ACTAGCAGGCCAAGTTTGGGTAACTCAAACAAAG,-0.442,-0.634,-0.575,-0.304,-0.8,-0.339,-0.414,-0.541,-0.687,-0.687,0.555,0.362,-0.71,-1.1,-0.788,-0.378,-0.687,-0.383,-0.573,0.143
GGAACGAGGGCAAGTTGTTAGCAGAGTTTGATGG,0.972,0.498,-0.221,0.541,-0.646,1.84,0.863,1.04,-0.161,0.479,3.77,2.94,-0.421,-0.269,0.194,0.979,0.561,0.459,-0.28,2.78
TTACCAAGGTGAAGGTCGTTGGTCCCTCTGTAGA,1.16,1.1,-0.0893,1.2,-0.734,2.45,2.79,4.07,1.8,3.33,2.04,3.34,-0.723,-0.44,0.993,1.03,-0.26,1.49,-0.694,2.17
GATACAGGGTCAGGTAGAGGCCAGAGTATGGAAA,4.61,2.74,-0.128,2.58,-0.154,4.6,3.75,3.23,0.959,2.07,0.739,2.45,0.9,0.631,2.28,2.96,0.741,3.47,1.29,4
CCTACTGGGCCAAAGGTCGTTGATTCCAATGCTC,1.29,1.46,-0.124,1.91,-0.505,5.3,11.1,9.69,9.46,10.5,5.47,5.6,0.111,-0.79,1.18,2.45,0.0615,3.09,-0.377,1.97
TAGCCGAGGTCATGCGGGCCAGTATAGTGTCGGC,7.46,5.94,1.69,4.64,1,6.24,6,6.15,2.74,4.56,1.88,4.29,1.82,0.598,2.81,5.79,2.14,6.18,0.453,5.17
CGAACTAGGGCATCCAGGACAGTGAATACATTGA,0.197,-0.226,-0.3,-0.431,-0.651,2.12,3.28,2.52,0.606,1.5,7.07,6.16,1.33,1.16,0.204,-0.0736,0.524,0.0025,-0.274,1.3
CCAGACAGGTGAAAGGTAACTCGGTCTGGTACGC,0.495,0.577,-0.368,0.702,-0.561,3.46,5.96,5.52,4.56,6.21,2.3,2.9,-0.38,-1.24,0.981,0.75,-0.111,1.77,0.392,1.2
ATATGTACGTTACATCCGGGTCATTCAGGCTATG,1.77,1.94,1.06,2.44,0.756,2.53,1.39,1.41,0.502,1.35,1.16,1.97,2.06,2.28,1.34,3.1,3.05,3.04,0.866,1.56
CCGACTGGGGCAGAAAGGTTACCATCCCATCCGG,0.0864,0.742,-0.151,0.878,-0.971,2.03,1.44,2.53,0.448,1.96,1.51,1.69,-0.348,-1.37,0.985,0.837,-0.375,1.61,-0.144,1.89
TTGAGTAGGTTAGTCGGGGCATTCAGCCAACATA,0.205,0.325,0.413,0.932,0.285,1.11,0.307,0.997,0.398,0.742,3.52,3.36,0.385,0.257,0.88,0.618,0.715,0.545,0.987,0.733
TGAATGAGGTTAAAGATCAGGTAACGTGGCGTCG,3.32,2.73,-0.204,1.82,0.134,4.75,5.6,5.96,4.89,6.01,2.2,3.62,0.604,0.742,0.811,2.19,0.0433,3.18,0.33,2.01
ACAGACAGGTGAGCGAAGGTAACTCAGCTGGACG,-0.11,-0.471,-0.638,-0.645,-0.759,0.0839,0.737,-0.0383,-0.389,0.269,0.465,0.783,0.567,-0.608,-0.706,-0.51,-0.963,0.056,-0.65,0.608
CAAACTAGGTCACGAACGGTCAAAGTCGAATGAC,5.85,7.42,4.34,5.78,1.18,5.62,9.57,8.01,5.99,7.93,8.77,9.13,8.12,6.44,4.03,3.71,0.663,4.05,2.03,4.7
